Experimental data: PubChem BioAssay AID504408 (Broad Institute, 2011)
The campaign covered roughly 300,000 compounds. About 5,200 (1.7%) were called active.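 The calls were made as follows: active = mean replicate activation of at least 50% with a set share of replicates each reaching 50%; inconclusive = only one of those two conditions met; inactive = mean below 50% and too few replicates reaching it.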 Only a selection was taken, and actives are over-represented in it overall.

Assay: HSF-1 activators, primary screen, NIH3T3-HGL cells, MG132 stress, luminescence, single point (AID 504408);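 also: 0% = median of the neutral control wells and 100% = twice that signal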
Settings: NIH3T3-HGL HSF-1 luciferase reporter, MG132, 8 h; at 9 µM; active compounds read high; 100% = twice DMSO control signal

activation, active:
Cc1[nH]c(=O)c(C(=O)/C=C/c2ccccc2)c2c1CCCC2 71%, O=[N+]([O-])c1c(NCCO)cc(Sc2nc3ccccc3s2)c2nonc12 229%, COc1cc(/C=N/Nc2nc3ccccc3s2)ccc1O 193%, Nc1cc(N)nc(SCc2cccc(F)c2)n1 76.5%, O=C(/C=C/c1ccc(OCc2c(F)cccc2Cl)cc1)N1CCOCC1 67.7%, Cc1ccc(NC(=O)c2cc3ccccc3o2)cc1 51.6%, CSc1nc2ccc(NC(=O)c3c(F)cccc3F)cc2s1 59.4%, S=C1NC(c2ccccc2)=NCN1c1ccc(Br)cc1 55%, COc1ccc(-c2cn(-c3ccc(OC)cc3)c(=S)[nH]2)cc1 56.7%, CS(=O)(=O)N(Cc1ccc(Cl)cc1)c1ccc(C(=O)NCCSCc2ccco2)cc1 71.5%, Cc1cc(N/C=C\C(=O)c2ccc(Cl)c(Cl)c2)no1 54.6%

activation, inactive:
OCCCNc1nc(-c2ccccc2)c2cc(Cl)ccc2n1 -8.88%, CCN(CC(=O)Nc1ccc(C)c(S(=O)(=O)N(C)C)c1)Cc1ccccc1 3.82%, CCOc1ccc(NS(=O)(=O)c2ccc(C(=O)NCC(c3ccccc3OC)N3CCCC3)cc2)cc1 (configuration not stated) -2.02%, CCN(C(=O)COC(=O)c1sccc1C)c1c(N)n(Cc2ccccc2)c(=O)[nH]c1=O -3.51%, COc1ccc2sc(N(CCCN(C)C)C(=O)c3ccc(S(=O)(=O)N(C)C4CCCCC4)cc3)nc2c1 -14.5%, Cc1cc(C)nc(SCC(=O)c2ccc(Cl)cc2)n1 -1.86%, Cc1ccc(C(=O)CSc2nnc(Cn3nnc4ccccc43)n2C)cc1 43.4%, O=C(c1cc(COc2c(F)cccc2F)on1)N1CCSCC1 13.6%, COc1ccc(C(=O)CN2C(=O)NC3(CCc4ccccc43)C2=O)c(OC)c1 (configuration not stated) -14%, COC(=O)c1ccc(NS(=O)(=O)c2cc3c4c(c2)C(C)C(=O)N4CCC3)cc1 (configuration not stated) 21.6%, O=C1CN(C(=O)COc2c(Cl)cccc2Cl)c2ccccc2N1 -79.7%, Cc1ccc(OCCNC(=O)CN2C(=O)NC3(CCCC3)C2=O)cc1 2.14%, CCC(c1nnnn1Cc1ccccc1)N(Cc1cc2cc(OC)ccc2[nH]c1=O)CC1CCCO1 (configuration not stated) 17.4%, Cc1ccc(NC(=O)CSc2cccc3cccnc23)c(C)c1 4.2%, N[C@@H](Cc1ccccc1)C(=O)N1CCOCC1 -19.9%, Nc1scc(-c2ccncc2)c1Cl 11.5%, O=C(Nc1ccc(N2CCCCC2)cc1)c1cc(S(=O)(=O)N2CCOCC2)ccc1F 12.6%, CCCn1c(C)cc(-c2csc(NC(=O)CCc3nc4ccccc4c(=O)[nH]3)n2)c1C -8.73%, COc1ccc(-n2c(-c3ccc(OC)c(OC)c3)n[nH]c2=S)cc1 3.03%, COCCn1c(SCC(=O)N2CCCCCC2)nc2c(c1=O)SCC2 2.01%, Cc1cc(C)c(-c2csc(NC(=O)CCCc3nc4ccccc4c(=O)[nH]3)n2)c(C)c1 -6.87%, CCOC(=O)C1=C(c2ccccc2)NC(=O)NC1c1cc(OC)c(OC)cc1OC (configuration not stated) -12.4%, O=C1Oc2ccccc2C(=O)/C1=C/c1ccccc1O -36.2%, CC(Oc1ccc(Br)cc1)C(=O)NCC(c1ccco1)N1CCCCC1 (configuration not stated) 12.7%, Cc1cccc(N2C(=O)SC(N(CC(=O)O)c3cccc(C)c3)C2=O)c1 (configuration not stated) 17.2%, Cc1ccc(-n2ncc3c(=O)[nH]cnc32)c(C)c1 -3.73%, O=C(CCN1C(=O)c2ccccc2C1=O)Nc1cccc(F)c1 -4.05%, Cc1cc(C(=O)N/N=C/c2ccc(N3CCOCC3)cc2)c(C)o1 -5.06%, CN(CC(=O)Nc1ccccc1Cl)C(=O)c1ccccc1SCC(=O)N1CCCC1 15.5%, OCCN1CCN(C(=S)c2ccc(-c3ccccc3)cc2)CC1 -5.27%, O=c1c(-c2cccc(Cl)c2)c[nH]n1-c1ccccc1 7.2%, COc1cccc(COC(=O)C2CCN(S(=O)(=O)c3cccs3)CC2)c1OC 1.63%, CCOC(=O)C1=C(CSc2nccn2C)NC(=O)NC1c1ccc(OC)cc1 (configuration not stated) 30.7%, O=C(Nc1ccccc1)OCc1cn(-c2ccc(Cl)cc2)nn1 -2.71%, CCNc1nc(-c2cc3ccccc3o2)cs1 25.2%, c1ccc(C[C@H]2CNCCN2CCC23CC4CC(CC(C4)C2)C3)cc1 -13.4%, O=C(NCCCN1CCCC1=O)c1cccc(S(=O)(=O)NCc2ccccc2)c1 18.7%, O=C(/C=C/c1ccc2c(c1)OCO2)NCc1cn2cc(Cl)ccc2n1 1.53%, CCC(c1nnnn1Cc1ccco1)N(CCc1ccccc1)Cc1cc2ccc(OC)cc2[nH]c1=O (configuration not stated) 9.84%, O=C1[C@H]2[C@@H](c3ccc(Cl)cc3)N3C(=O)N(c4cccc(F)c4)C(=O)[C@@]3(Cc3ccccc3)[C@H]2C(=O)N1C1CCCCC1 -0.394%, CC(C)C(=O)Nc1cccc(NC(=O)c2ccc([N+](=O)[O-])cc2Cl)c1 32.5%, COc1ccccc1CCC(=O)OCC(=O)N1CCN(S(=O)(=O)c2ccc(C)cc2C)CC1 25.7%, Nc1c(C(=O)Nc2ccc3c(c2)OCCO3)nnn1Cc1ccccc1 43.5%, CCOc1ccc(S(=O)(=O)N2CCC(C(=O)OCc3ccc(OC)cc3)CC2)cc1 10.2%, COc1cc(NS(=O)(=O)c2ccc3ccccc3c2)c2ncccc2c1 -10.7%, COc1ccc(C(=O)Nc2cccc(NC(=O)c3ccc(OC)cc3OC)n2)c(OC)c1 -34.1%
